Source: PubChem (ICCB-Longwood Screening Facility, Harvard Medical School)
Mtb MenB inh: Mtb MenB enzyme inhibition. inhibition, % (test concentration not listed). P9WNP5. MenB enzyme assay, absorbance read-out. hit rate 0.43% among 100,000; in the data active means inhibition above about 21%, passing the limit was not always enough
AID504770: E. coli YBA685 growth inhibition, screen for V. cholerae RctB inhibitors; E. coli YBA685 rctB-dependent plasmid, OD600 growth, 3 h; hits give low values; z-score (no concentration beside the values); hit rate 0.27% among 130,000; AID 504770; in the data active means z-score below about -2, passing the limit was not always enough
Polio RdRp inh: inhibitors of poliovirus RNA polymerase binding and polymerization | P03300 | poliovirus polymerase elongation, fluorescence polarization; hits give low values | % elongation, % (compound at 16.7 µg/mL) | hit rate 0.66% among 150,000; in the data active means % elongation below about 90%
Mtb MbtI inh: MbtI salicylate synthase inhibition. P9WFX0. purified MbtI enzyme, fluorescence intensity read-out. inhibition, % (test concentration not listed). hit rate 0.89% among 100,000. AID 493033; in the data active means inhibition mostly above about 56%, no sharp cut-off; inactive means mostly below about 77%
Numbers without * were called inactive. In the library only some 1.5% were active in any assay of this set; here they are far more common.

Screening S=C=NCCn1ccc2ccccc21 returned Mtb MenB inh -77, AID504770 -3.8*, Polio RdRp inh 102 and Mtb MbtI inh 93*.
`CC(C)CC1(C)NC(=O)N(CC(=O)c2ccc(Cl)s2)C1=O` (configuration not stated) gave Mtb MenB inh 8, AID504770 -0.5, Polio RdRp inh 116 and Mtb MbtI inh 4.
For O=C1C=CC(=NS(=O)(=O)c2ccc(F)cc2)C=C1 the results were Mtb MenB inh 21, AID504770 -1.7, Polio RdRp inh 100 and Mtb MbtI inh 98*.
For CC(C)N(C(=O)COn1nnc2ccccc21)c1ccccc1 the results were Mtb MenB inh -13, AID504770 -0.85, Polio RdRp inh 102 and Mtb MbtI inh -10.
Screening COc1ccc(CCNc2nc(C)nc3c2nnn3Cc2ccccc2)cc1OC returned Mtb MenB inh 39*, AID504770 -0.1, Polio RdRp inh 100 and Mtb MbtI inh -3.
Screening COC(=O)c1c(-c2cccs2)csc1NC(=O)COc1c(C)ccc(C)c1C returned Polio RdRp inh 62*.
`CC(C)(C)Sc1ccc(SC#N)s1` gave Mtb MenB inh -32, AID504770 0.75, Polio RdRp inh 95 and Mtb MbtI inh 81*.
Cc1ccc(NC(=O)Nc2cn(CC(C)C)c(=O)c3ccccc23)cc1N(C)C was read as Polio RdRp inh 73*.
For C#CC(=O)OCC(=O)Nc1ccc(C)c(C)c1 the results were Mtb MenB inh -25, AID504770 0.4, Polio RdRp inh 89* and Mtb MbtI inh 66*.
For CCn1cc(C(=O)N2CCN(c3ccccc3)CC2)c(=O)c2cc(S(=O)(=O)N(C)C3CCCCC3)ccc21 the results were Polio RdRp inh 68*.
Screening O=C(CCN1C(=O)c2ccccc2C1=O)OCc1ccco1 returned Mtb MenB inh 1, AID504770 -0.5, Polio RdRp inh 90* and Mtb MbtI inh 0.
Screening CCSc1ccc(SC#N)s1 returned Mtb MenB inh -76, AID504770 -5.2*, Polio RdRp inh 95 and Mtb MbtI inh 54.
Screening CCOC(=O)N1CCN(CC2CCCCC2)CC1 returned Mtb MenB inh -6, AID504770 -1.6, Polio RdRp inh 100 and Mtb MbtI inh -24.
O=C(O)c1nc(-c2ccccc2)cc(-c2ccccc2)n1 was read as Mtb MenB inh 35*, AID504770 0.65, Polio RdRp inh 100 and Mtb MbtI inh 15.
For CC(=O)C1=C(c2ccc(Cl)c(Cl)c2)N(C(C)=O)n2cnnc2S1 the results were Polio RdRp inh 86*.
Cc1ccccc1C(=O)NN1C(=O)c2ccccc2C1=O was read as Mtb MenB inh 33*, AID504770 -0.3, Polio RdRp inh 101 and Mtb MbtI inh -1.
`N#Cc1cc2c(nc1SCC(=O)N1CCCCC1)CCCC2` gave Mtb MenB inh -6, AID504770 -0.05, Polio RdRp inh 100 and Mtb MbtI inh -36.
Screening CN(C)c1nc(C2CC2)nc2c1nnn2Cc1ccccc1Cl returned Mtb MenB inh 38*, AID504770 1.9, Polio RdRp inh 104 and Mtb MbtI inh 7.
Screening CCOC(=O)c1c(-c2ccccc2)csc1NC(=O)c1cc(-c2ccc(F)cc2)on1 returned Polio RdRp inh 89*.
COC(=O)c1c(-c2cccs2)csc1NC(=O)COc1ccc(C(C)C)cc1 was read as Polio RdRp inh 70*.
Screening CSc1nnc2c(n1)OC(c1ccccc1)N(C(C)=O)c1ccccc1-2 (configuration not stated) returned Mtb MenB inh -80, AID504770 -0.5, Polio RdRp inh 103 and Mtb MbtI inh -8.
`CCC(C(=O)NC1CCCC1)N(C(=O)Cn1nnc(-c2ccc(C)cc2)n1)c1ccc2c(c1)OCCO2` (configuration not stated) gave Mtb MenB inh 33*, AID504770 1.8, Polio RdRp inh 101 and Mtb MbtI inh 7.
For O=C(c1ccc2c(c1)N(Cc1ccccc1)C(=O)c1ccccc1S2=O)N1CCOCC1 (configuration not stated) the results were Mtb MenB inh -3, AID504770 0.45, Polio RdRp inh 100 and Mtb MbtI inh 0.
For O=C(Nc1nsc(-c2ccccc2)n1)c1ccc2ncsc2c1 the results were AID504770 0.4 and Mtb MbtI inh -5.
